Experimental data reported in the supplement of paper PMC8975748.
Counter-ions that a name gives are not always drawn. ± gives the standard deviation of the averaged measurements.

Assays:
[1] = system: Saccharomyces cerevisiae BY4741 SeMeCo community; assay: mean cell size (pixel area) (pixels); higher = larger cells; conditions: 10 µM; 24 h; SM minimal medium
Method in brief: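 Mean cell pixel area per well was determined by automated confocal microscopy with Harmony analysis of paraformaldehyde-fixed cells. The cells, a Saccharomyces cerevisiae BY4741 community of four plasmids that each complement one auxotrophy and carry a fluorescent marker, were incubated for 24 h with drug at a final 10 µM in SM medium in 384-well plates. Numbers are averaged over 3 replicates. Same SeMeCo high-content imaging drug screen: Selleck FDA-approved drugs at 10 µM, 24 h in SM medium, 384-well plates, 3 replicates.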

[2] = system: Saccharomyces cerevisiae BY4741 SeMeCo community; assay: z-score of prototroph abundance vs DMSO median; higher = larger share of this subpopulation than in DMSO controls; conditions: 10 µM; 24 h; SM minimal medium; subpopulation (auxotrophy): Prototroph
Method in brief: (§1)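 Automated confocal microscopy of paraformaldehyde-fixed cells was used to follow a Saccharomyces cerevisiae BY4741 community carrying four plasmids, each restoring one auxotrophy and encoding a distinct fluorescent protein. The community was pre-grown overnight to OD600 1.0, diluted to 0.3, and added at 70 µl to 384-well plates acoustically predosed with library drugs (10 µM final) for 24 h of growth in minimal SM medium. Single-auxotroph fluorescent strains set thresholds and autofluorescence correction, and each subpopulation's abundance was scored as a z-score against the vehicle-well median.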

[3] = system: Saccharomyces cerevisiae BY4741 SeMeCo community; assay: z-score of subpopulation abundance vs DMSO median, subpopulation auxotrophic for M; higher = larger share of this subpopulation than in DMSO controls; conditions: 10 µM; 24 h; SM minimal medium; subpopulation (auxotrophy): M
Method in brief: as §1

[4] = system: Saccharomyces cerevisiae BY4741 SeMeCo community; assay: z-score of subpopulation abundance vs DMSO median, subpopulation auxotrophic for L; higher = larger share of this subpopulation than in DMSO controls; conditions: 10 µM; 24 h; SM minimal medium; subpopulation (auxotrophy): L
Method in brief: as §1

[5] = system: Saccharomyces cerevisiae BY4741 SeMeCo community; assay: z-score of subpopulation abundance vs DMSO median, subpopulation auxotrophic for LU; higher = larger share of this subpopulation than in DMSO controls; conditions: 10 µM; 24 h; SM minimal medium; subpopulation (auxotrophy): LU
Method in brief: as §1

[6] = system: Saccharomyces cerevisiae BY4741 SeMeCo community; assay: z-score of subpopulation abundance vs DMSO median, subpopulation auxotrophic for HM; higher = larger share of this subpopulation than in DMSO controls; conditions: 10 µM; 24 h; SM minimal medium; subpopulation (auxotrophy): HM
Method in brief: as §1

[7] = system: Saccharomyces cerevisiae BY4741 SeMeCo community; assay: z-score of subpopulation abundance vs DMSO median, subpopulation auxotrophic for HU; higher = larger share of this subpopulation than in DMSO controls; conditions: 10 µM; 24 h; SM minimal medium; subpopulation (auxotrophy): HU
Method in brief: as §1

[8] = system: Saccharomyces cerevisiae BY4741 SeMeCo community; assay: z-score of subpopulation abundance vs DMSO median, subpopulation auxotrophic for UM; higher = larger share of this subpopulation than in DMSO controls; conditions: 10 µM; 24 h; SM minimal medium; subpopulation (auxotrophy): UM
Method in brief: as §1

[9] = system: Saccharomyces cerevisiae BY4741 SeMeCo community; assay: z-score of subpopulation abundance vs DMSO median, subpopulation auxotrophic for HLM; higher = larger share of this subpopulation than in DMSO controls; conditions: 10 µM; 24 h; SM minimal medium; subpopulation (auxotrophy): HLM
Method in brief: as §1

[10] = system: Saccharomyces cerevisiae BY4741 SeMeCo community; assay: z-score of subpopulation abundance vs DMSO median, subpopulation auxotrophic for HUM; higher = larger share of this subpopulation than in DMSO controls; conditions: 10 µM; 24 h; SM minimal medium; subpopulation (auxotrophy): HUM
Method in brief: as §1

[11] = system: Saccharomyces cerevisiae BY4741 SeMeCo community; assay: z-score of subpopulation abundance vs DMSO median, subpopulation auxotrophic for LUM; higher = larger share of this subpopulation than in DMSO controls; conditions: 10 µM; 24 h; SM minimal medium; subpopulation (auxotrophy): LUM
Method in brief: as §1

[12] = system: Saccharomyces cerevisiae BY4741 SeMeCo community; assay: z-score of subpopulation abundance vs DMSO median, subpopulation auxotrophic for HLUM; higher = larger share of this subpopulation than in DMSO controls; conditions: 10 µM; 24 h; SM minimal medium; subpopulation (auxotrophy): HLUM
Method in brief: as §1

[13] = system: Saccharomyces cerevisiae BY4741 SeMeCo community; assay: z-score of subpopulation abundance vs DMSO median, subpopulation auxotrophic for U; higher = larger share of this subpopulation than in DMSO controls; conditions: 10 µM; 24 h; SM minimal medium; subpopulation (auxotrophy): U
Method in brief: as §1

[14] = system: Saccharomyces cerevisiae BY4741 SeMeCo community; assay: z-score of subpopulation abundance vs DMSO median, subpopulation auxotrophic for H; higher = larger share of this subpopulation than in DMSO controls; conditions: 10 µM; 24 h; SM minimal medium; subpopulation (auxotrophy): H
Method in brief: as §1

[15] = system: Saccharomyces cerevisiae BY4741 SeMeCo community; assay: z-score of subpopulation abundance vs DMSO median, subpopulation auxotrophic for LM; higher = larger share of this subpopulation than in DMSO controls; conditions: 10 µM; 24 h; SM minimal medium; subpopulation (auxotrophy): LM
Method in brief: as §1

[16] = system: Saccharomyces cerevisiae BY4741 SeMeCo community; assay: z-score of subpopulation abundance vs DMSO median, subpopulation auxotrophic for HL; higher = larger share of this subpopulation than in DMSO controls; conditions: 10 µM; 24 h; SM minimal medium; subpopulation (auxotrophy): HL
Method in brief: as §1

Oc1ccc(Cl)c2cccnc12 [Cloxiquine]
mean cell size [1]: 14.28 ± 0.12
z-score of prototroph abundance [2]: -17.6
z-score of subpopulation abundance [3]: 5.82
z-score of subpopulation abundance [4]: -1.33
z-score of subpopulation abundance [5]: 6.41
z-score of subpopulation abundance [6]: 26.6
z-score of subpopulation abundance [7]: 11.8
z-score of subpopulation abundance [8]: 6.45
z-score of subpopulation abundance [9]: 64
z-score of subpopulation abundance [10]: 14.5
z-score of subpopulation abundance [11]: 22.1
z-score of subpopulation abundance [12]: 43.7

Oc1c(I)cc(Cl)c2cccnc12 [Clioquinol]
mean cell size [1]: 13.1 ± 0.49
z-score of prototroph abundance [2]: -17.7
z-score of subpopulation abundance [3]: -0.87
z-score of subpopulation abundance [4]: -0.06
z-score of subpopulation abundance [13]: -1.64
z-score of subpopulation abundance [14]: 9.23
z-score of subpopulation abundance [5]: 10.4
z-score of subpopulation abundance [15]: 5.23
z-score of subpopulation abundance [6]: 37.7
z-score of subpopulation abundance [7]: 16
z-score of subpopulation abundance [8]: 6.49
z-score of subpopulation abundance [16]: 9.34
z-score of subpopulation abundance [9]: 119
z-score of subpopulation abundance [11]: 9.68
z-score of subpopulation abundance [12]: 22.7

C=C[C@H]1CN2CC[C@H]1C[C@H]2[C@H](O)c1ccnc2ccc(OC)cc12 [Quinine HCl Dihydrate]
z-score of prototroph abundance [2]: -0.12
z-score of subpopulation abundance [3]: 0.59
z-score of subpopulation abundance [4]: -0.67
z-score of subpopulation abundance [13]: 0.16
z-score of subpopulation abundance [14]: 0.07
z-score of subpopulation abundance [5]: -0.08
z-score of subpopulation abundance [15]: -0.52
z-score of subpopulation abundance [7]: 0.2
z-score of subpopulation abundance [8]: 1.09
z-score of subpopulation abundance [16]: -0.28
z-score of subpopulation abundance [9]: 0.48
z-score of subpopulation abundance [10]: 0.21
z-score of subpopulation abundance [12]: 0.6

NC(=O)[C@@H]1CC[C@@H]2CN1C(=O)N2OS(=O)(=O)O [Avibactam sodium]
mean cell size [1]: 12.68 ± 0.1
z-score of prototroph abundance [2]: -0.66
z-score of subpopulation abundance [3]: 0.79
z-score of subpopulation abundance [4]: 0.6
z-score of subpopulation abundance [13]: 0.13
z-score of subpopulation abundance [14]: -0.62
z-score of subpopulation abundance [5]: 1.12
z-score of subpopulation abundance [15]: 0.78
z-score of subpopulation abundance [6]: 0.85
z-score of subpopulation abundance [7]: -0.2
z-score of subpopulation abundance [8]: 0.5
z-score of subpopulation abundance [16]: -0.05
z-score of subpopulation abundance [9]: 0.54
z-score of subpopulation abundance [11]: 0.46
z-score of subpopulation abundance [12]: 1.05

CC[N+](CC)(CC)CCOc1cccc(OCC[N+](CC)(CC)CC)c1OCC[N+](CC)(CC)CC [Gallamine Triethiodide]
mean cell size [1]: 12.6 ± 0.14
z-score of subpopulation abundance [3]: 0.42
z-score of subpopulation abundance [4]: -0.79
z-score of subpopulation abundance [13]: 0.76
z-score of subpopulation abundance [14]: -0.16
z-score of subpopulation abundance [5]: 0.16
z-score of subpopulation abundance [15]: -0.42
z-score of subpopulation abundance [7]: 0.25
z-score of subpopulation abundance [8]: 0.33
z-score of subpopulation abundance [9]: -0.27
z-score of subpopulation abundance [10]: 0.25
z-score of subpopulation abundance [11]: -0.03
z-score of subpopulation abundance [12]: -0.08

OB1OCc2cc(F)ccc21 [Tavaborole (AN-2690)]
mean cell size [1]: 14 ± 0.24
z-score of prototroph abundance [2]: -16.4
z-score of subpopulation abundance [3]: 1
z-score of subpopulation abundance [4]: 0.22
z-score of subpopulation abundance [13]: -3.62
z-score of subpopulation abundance [14]: 14.2
z-score of subpopulation abundance [5]: 4.22
z-score of subpopulation abundance [6]: 27.5
z-score of subpopulation abundance [8]: 7.1
z-score of subpopulation abundance [16]: 17.6
z-score of subpopulation abundance [9]: 98
z-score of subpopulation abundance [10]: 16.9
z-score of subpopulation abundance [11]: 16.4
z-score of subpopulation abundance [12]: 47.7

CCN(CC)C(=O)[C@@]1(c2ccccc2)C[C@H]1CN [Levomilnacipran Hydrochloride]
z-score of prototroph abundance [2]: -0.02
z-score of subpopulation abundance [3]: -0.27
z-score of subpopulation abundance [4]: -1.78
z-score of subpopulation abundance [13]: 1.27
z-score of subpopulation abundance [14]: -0.22
z-score of subpopulation abundance [5]: -0.02
z-score of subpopulation abundance [15]: -1.21
z-score of subpopulation abundance [6]: -0.69
z-score of subpopulation abundance [7]: 1.07
z-score of subpopulation abundance [8]: 0.93
z-score of subpopulation abundance [16]: -0.6
z-score of subpopulation abundance [9]: -1.07
z-score of subpopulation abundance [10]: -0.17
z-score of subpopulation abundance [11]: -0.59
z-score of subpopulation abundance [12]: -0.66
